Experimental data as given in PubChem BioAssay (NCATS).
A number with no mark means an inactive call. Calls come from the whole dose curve; as a rule, active = well fitted curve in the direction sought with a large enough effect; inconclusive = small, poorly fitted or top-dose-only effect, or effect the other way, or another doubt; inactive = no such curve, though single readings can be large or run the other way.

Assay: qHTS of Nrf2 Activators: LOPAC Validation (AID 624149); note: 0% is about no effect
Details: Nrf2/ARE reporter cell assay; series mostly up to 46.1 µM; activation: at the top concentration
Description: Many diseases have some form of oxidative stress injury and ties to inflammation, causing a host of problems for the patient. The antioxidant response element (ARE) plays an important role in alleviating the harmful effects of oxidative stress. The antioxidant response element (ARE) is a transcriptional regulatory element involved in the activation of genes coding for a number of antioxidant proteins and detoxifying enzymes. These enzymes work in concert to protect tissues from oxidative insults and chemical toxicities in human hepatocytes and immune cells. The protective effects of ARE activation are primarily triggered through Nrf2 (NF-E2-related factor) binding to and activating AREs. It is known that Nrf2 controls the production of over 250 antioxidant and detoxification proteins (Hu et al., 2006), thereby protecting tissues by increasing cellular antioxidant content and suppressing inflammatory signaling pathways. The transcription factor Nrf2 is a central link between oxidative chemicals, such as phenolic antioxidants and electrophilic compounds, and the activation of ARE. Nrf2 levels are constitutively low as a consequence of its interaction with Keap1, which targets its degradation (Zipper and Mulcahy, 2002). Electrophiles react with key cysteine residues in Keap1, releasing Nrf2 and allowing its translocation to the nucleus. Once within the nucleus, Nrf2 complexes with coactivators such as p300, and binds to the AREs to induce gene transcription of cytoprotective enzymes, resulting in the prevention of toxicity. Activation of Nrf2 protects tissues by increasing cellular antioxidant content and suppressing inflammatory signaling pathways. Identifying novel and potent Nrf2 activators by using the AREc32 cell line to detect ARE activation by small molecules will lead to the identification and development of probes to study protective pathways in multiple tissues. These specific probes are essential to study the ARE pathway, and eventually to determine whether this pathway does activate genes that could protect against a host of diseases, including cardiovascular diseases, obesity, diabetes, Alzheimer's, and Parkinson's disease.
This project's aim is to identify novel and potent Nrf2 activators by using the AREc32 cell line to detect ARE activation by small molecules, which will lead to the identification and development of probes to study the ARE pathway.
NIH Chemical Genomics Center [NCGC]
NIH Molecular Libraries Probe Centers Network [MLPCN]
Assay Submitter (PI): Curtis Klaassen, University of Kansas Medical Center
5 uL of 1000 cells/well of AREc32_Fluc cells are seeded into 1536-well plate in OPTI-MEM medium with 5% FBS. The plates are incubated overnight at 37 deg C with 5% CO2. Then through pin tool transfer, 23 nL of compounds are added to each well before a 24 hr incubation at 37 deg C with 5% CO2. After the addition of 2.5 uL of Steady-Glo. the plates are kept at RT for 30 min, before they are read on the ViewLux

Row | SMILES | activation
1 | CC(C)C[C@H](NC(=O)C1OC1C(=O)O)C(=O)NCCCCN=C(N)N (stereo not given in full) | 0.857%
2 | CN1CCc2cc(Cl)c(O)cc2[C@@H](c2ccccc2)C1 | -2.52%
3 | COc1cc(N)c(Cl)cc1C(=O)OCCN1CCCCC1 | -0.803%
4 | Cc1cccc(C2CN(C)CCc3c2cc(O)c(O)c3Cl)c1 (stereo not given) | -1.93%
5 | NC1(C(=O)O)CCc2cc(C(=O)O)ccc21 (stereo not given) | 0.611%
6 | Cn1c(=O)c2c(nc(/C=C/c3cccc(Cl)c3)n2C)n(C)c1=O | 0.932%
7 | COc1cc(C(O)C(=O)O)ccc1O (stereo not given) | -1.2%
8 | O=C(c1ccc2c(c1)OCCO2)N1CCCCC1 | -1.24%
9 | CNc1ncnc2c1ncn2[C@H]1C[C@H](OP(=O)(O)O)[C@@H](COP(=O)(O)O)O1 | -1.95%
10 | CCCOC(=O)c1c(-c2ccccc2)nc(CC)c(C(=O)SCC)c1CCC | -1.76%
11 | COC(=O)C1=C(C)NC(C)=C([N+](=O)[O-])C1c1ccccc1C(F)(F)F (stereo not given) | -2.29%
12 | CCCn1c(=O)c(C)cn2nc(N)nc12 | -1.35%
13 | CCCCCCN(CCCCCC)C(=O)Cc1c(-c2ccc(F)cc2)[nH]c2ccccc12 | 1.07%
14 | COc1ccccc1N1CCN(CCN(C(=O)c2ccc(F)cc2)c2ccccn2)CC1 | -2.33%
15 | CCSC(=N)N | -1.22%
16 | CN1Cc2sccc2C(c2ccc(O)c(O)c2)C1 (stereo not given) | 1.4%
17 | COC(=O)C(C)(N)Cc1ccc(O)cc1 (stereo not given) | 0.691%
18 | N[C@@H](CCC(=O)N[C@H](CSN=O)C(=O)NCC(=O)O)C(=O)O | -2.01%
19 | O=C1C2C=CC=CC2=NC(=S)N1CCN1CCC(=C(c2ccc(F)cc2)c2ccc(F)cc2)CC1 (stereo not given) | 0.99%
20 | O=C(O)Cc1ccc(O)c(O)c1 | -1.34%

Row | SMILES | activation
21 | CCCCCCCCCCC/C=C\C(C)(C)/C=C\CCCC(=O)O | -1.59%
22 | CCCCCC[C@@H]([C@@H](C)O)n1cnc2c(N)ncnc21 | -1.64%
23 | CCCC(=O)NCCc1c2n(c3ccc(OC)cc13)CCCc1ccccc1-2 | -1.76%
24 | CC(N)(C(=O)O)c1ccc(C(=O)O)cc1 (stereo not given) | -0.777%
25 | CC(=O)[C@H]1CCC2C3CC=C4C[C@@H](OS(=O)(=O)O)CC[C@]4(C)C3CC[C@@]21C (stereo not given in full) | 0.559%
26 | NC[C@@H]1O[C@H](c2ccccc2)Cc2c1ccc(O)c2O | 1.48%
27 | COc1cc(CNC(=O)CCCCCCC(C)C)ccc1O | 0.492%
28 | COc1cccc(OC)c1OCCNCC1CSc2ccccc2O1 (stereo not given) | 1.48%
29 | CC(C)(CO)Cc1cc(C(C)(C)C)c(O)c(C(C)(C)C)c1 | 0.897%
30 | COc1ccccc1N1CCN(CCCCNC(=O)c2ccc3ccccc3c2)CC1 | -1.41%
31 | CN1CCN(c2nc3cc(C(F)(F)F)ccc3n3cccc23)CC1 | -2.4%
32 | Nc1nc2c(nc(Br)n2C2OC3COP(=O)(O)O[C@@H]3C2O)c(=O)[nH]1 (stereo not given in full) | 0.659%
33 | O=c1cc(-c2ccccc2)[nH]c2nc(Cl)ccc12 | -0.209%
34 | O=C(O)c1cccnc1C(=O)O | 0.859%
35 | Nc1ncnc2c1ncn2C1CCCO1 (stereo not given) | -1.76%
36 | CCN(CC)CCCCCCCCOC(=O)c1cc(OC)c(OC)c(OC)c1 | 0.811%
37 | CC(/C=C/c1cccc(Oc2ccc(F)cc2)c1)N(O)C(N)=O (stereo not given) | 0.825%
38 | O=c1[nH]c(=S)[nH]c(-c2ccccc2)c1Cc1c(O)ccc2ccccc12 | -2.06%
39 | Brc1c(Br)c(Br)c2[nH]cnc2c1Br | -0.818%
40 | C[C@H](NC(=O)/C(C#N)=C/c1ccc(O)c(O)c1)c1ccccc1 | 7.71%
